In ChEMBL document CHEMBL4513146, “CO-ADD screening of Karazin Kharkiv National University (Ukraine) compounds”:
Measured potencies and affinities stand elsewhere.

tested on: Cryptococcus neoformans; conditions: Concentration 32 ug.mL-1; ASSAY_TEST Inhibition of Fungal Growth; detection method Resazurin; Absorption (OD600-OD570); plate type 384well; NBS; CORNING #3640

SMILES	Inhibition
COc1cccc(CNC(=O)Cn2nc3c4cc(-c5cc(C)ccc5C)nn4ccn3c2=O)c1OC	-13.57%
Cc1ccc(Cl)cc1NC(=O)Cn1c(=O)c2nnc(C(C)C)n2c2ccccc21	-16.4%
COc1cccc(Oc2nccn3c(=O)n(CC(=O)NC4CCCCC4)nc23)c1	-8.14%
NC(=O)C1CCN(C(=O)CCc2nnc3c(N4CCCCC4)nc4ccccc4n23)CC1	-5.85%
COc1ccc(N(Cc2cccc(C)c2)S(=O)(=O)c2ccc3nnc(C)n3c2)cc1	-1.35%
Cc1c(Cl)cccc1NC(=O)Cn1nc2c3c4c(sc3ncn2c1=O)CCCCC4	-27.44%
CCOc1ccc(-n2ccn3c(SCC(=O)c4ccc(OC)c(OC)c4)nnc3c2=O)cc1	-6.73%
COc1ccc(C)cc1NC(=O)Cn1nc2c(N3CCSCC3)nc3ccccc3n2c1=O	-24.78%
Cc1cc2nn(CC(=O)Nc3cc(F)ccc3F)c(=O)n2c(Nc2ccc(F)c(C)c2)n1	-3.72%
COc1ccccc1-n1ccn2c(SCc3cccc(Cl)c3)nnc2c1=O	-7.59%
Cc1c(Cl)cccc1-n1ccn2c(=S)[nH]nc2c1=O	-13.36%
COc1ccc(NC(=O)Cn2nc3nc(N4CCOCC4)ccn3c2=O)cc1F	-8.95%
COc1ccc(C(=O)CSc2nnc3c(=O)n(-c4ccc(F)cc4)ccn23)cc1OC	-8.42%
COc1cccc(-n2ccn3c(SCC(=O)c4ccc(C)cc4)nnc3c2=O)c1	-10.21%
O=c1n(Cc2cccc(C(F)(F)F)c2)nc2c(S(=O)(=O)N3CCCCC3)cccn12	-8.66%
CCOC(=O)c1ccccc1NC(=O)CSc1nnc2ccc(C(=O)Nc3cccc(F)c3)cn12	-6.96%
COc1ccc(NC(=O)c2ccc3nn(CC(=O)Nc4ccc(C(C)C)cc4)c(=O)n3c2)cc1	-13.36%
CC(C)CCn1c(=O)c2sccc2n2c(=O)n(CC(N)=O)nc12	-22.72%
COc1ccccc1NC(=O)Cn1nc2c3cc(-c4ccc(Cl)cc4)nn3ccn2c1=O	-18.6%
O=C(Cn1nc2c(SC3CCCCC3)nccn2c1=O)Nc1ccccc1Br	-1.71%

SMILES	Inhibition
O=C(Cn1nc2c3cc(-c4ccc(F)cc4)nn3ccn2c1=O)NCc1ccccc1Cl	-27.16%
O=C(CSc1nnc2c(=O)n(-c3ccccc3)ccn12)Nc1cccc(F)c1	-21.7%
CCCCN(C)c1ccc2nnc(CCc3nc(-c4cccc(Br)c4)no3)n2n1	-17.7%
Cc1ccc(-c2cc3c4nnc(CCC(=O)NCc5ccc(F)c(Cl)c5)n4ccn3n2)cc1C	-43.73%
Cc1nnc2ccc(S(=O)(=O)N(Cc3ccccc3F)c3ccc(Cl)cc3)cn12	-8.97%
Cc1cc(C)c(C(=O)CSc2nnc3c(=O)n(-c4ccc(F)cc4)ccn23)cc1C	-8.78%
COc1cc(NC(=O)Cn2nc3c(Oc4ccccc4)nccn3c2=O)cc(OC)c1OC	-9.79%
COc1cccc(-n2ccn3c(SCc4c(F)cccc4Cl)nnc3c2=O)c1	-10.15%
COc1ccccc1-n1ccn2c(SCC(=O)Nc3ccc(F)cc3F)nnc2c1=O	-9.49%
CCCCc1ccc(NC(=O)Cn2nc3c(SC4CCCCC4)nccn3c2=O)cc1	-5.76%
O=c1c2nnc(SCc3ccccc3Cl)n2ccn1-c1ccc(F)cc1	-9%
O=c1c2nnc(SCc3ccccc3)n2ccn1-c1ccc(Br)cc1	-7.93%
CCOc1ccc(C(=O)CSc2nnc3c(=O)n(-c4ccc(Br)cc4)ccn23)cc1	-11.96%
Cc1ccc(Oc2nccn3c(=O)n(CC(=O)Nc4ccc(Br)cc4F)nc23)cc1	-6.11%
O=C(Cn1nc2ccc(SCc3ccc(Cl)cc3)nn2c1=O)Nc1ccccc1C(F)(F)F	-11.3%
Cc1nnc2ccc(S(=O)(=O)N(Cc3ccccc3)c3cccc(F)c3)cn12	-9.94%
CCOC(=O)c1ccc(NC(=O)Cn2nc3ccc(SCc4ccc(Cl)cc4)nn3c2=O)cc1	-19.64%
CCC(C)NC(=O)c1ccc2c(=O)n(C3CC3)c3nn(CC(=O)NC(C)C)c(=O)n3c2c1 (centres undefined)	-38.88%
COc1cccc(CN(c2ccc(F)c(F)c2)S(=O)(=O)c2ccc3nnc(C)n3c2)c1	-8.55%
